Several values for one entry are separate records, joined by “and”; a condition that tells them apart may be missing. Equal values may be shown once. Records with an inconclusive call do not appear. A call without a number means that no potency is given here. Some structures have more than one record in an assay (separate samples or runs), and their calls can disagree. Activity calls are given as the source filed them. Unless noted, calls follow the shape of the dose curve; as a rule, active = well fitted curve in the direction sought with a large enough effect in the repeat runs; inconclusive = weak or mixed curves; inactive = no such curve, though single readings can be large; an effect the other way counts as inactive or inconclusive.
Key:
[1] = molecular target: Acetylcholinesterase (Homo sapiens) (UniProt P22303); test: Acetylcholinesterase (AChE) small molecule antagonists: enzyme-based qHTS assay (AID 1347397; calls by dose curve; also: nearly all actives have a fitted effect of over 55% in size; also: potency is read from the fitted curve at half-maximal effect); conditions: Potency: AChE enzyme activity inhibition
Chain of Acetylcholinesterase (Homo sapiens) (P22303 whole entry, looked up): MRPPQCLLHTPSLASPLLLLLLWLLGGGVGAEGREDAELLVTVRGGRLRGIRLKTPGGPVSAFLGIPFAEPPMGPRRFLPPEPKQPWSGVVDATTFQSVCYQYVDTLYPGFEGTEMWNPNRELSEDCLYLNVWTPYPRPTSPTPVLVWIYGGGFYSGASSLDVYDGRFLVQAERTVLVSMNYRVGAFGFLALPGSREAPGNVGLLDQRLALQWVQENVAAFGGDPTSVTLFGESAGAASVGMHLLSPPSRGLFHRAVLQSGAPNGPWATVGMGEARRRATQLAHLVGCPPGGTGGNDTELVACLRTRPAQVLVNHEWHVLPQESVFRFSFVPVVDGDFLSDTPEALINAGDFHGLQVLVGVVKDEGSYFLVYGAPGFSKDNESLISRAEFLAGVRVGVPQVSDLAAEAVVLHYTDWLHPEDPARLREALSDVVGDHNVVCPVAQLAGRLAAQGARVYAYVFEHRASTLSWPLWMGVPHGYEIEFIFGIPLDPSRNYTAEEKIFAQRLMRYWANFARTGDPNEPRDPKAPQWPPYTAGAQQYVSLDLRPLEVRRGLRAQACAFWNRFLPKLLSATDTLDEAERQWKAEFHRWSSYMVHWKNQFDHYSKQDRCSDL
Summary of the method: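 Human recombinant acetylcholinesterase; substrate acetylthiocholine; thiocholine quantified with DTNB (colorimetric). Compound preincubation 30 min RT; reaction 10 min RT.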

[2] = molecular target: Acetylcholinesterase (Homo sapiens) (UniProt P22303); test: Acetylcholinesterase (AChE) small molecule antagonists: fluorescence cell-based qHTS assay (AID 1347398; calls by dose curve; also: nearly all actives have a fitted effect of over 50% in size; also: potency is read from the fitted curve at half-maximal effect); conditions: Potency: AChE activity
Summary of the method: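 Thiocholine generated from acetylthiocholine by SH-SY5Y cell AChE is detected with Thiolite Green (Ex/Em 490/520 nm) after 40 min at room temperature, following 30 min compound pretreatment at 37 C.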

[3] = molecular target: Acetylcholinesterase (Homo sapiens) (UniProt P22303); test: Acetylcholinesterase (AChE) small molecule antagonists: enzyme-based qHTS assay with human liver microsomes (AID 1347399; calls by dose curve; also: nearly all actives have a fitted effect of over 60% in size; also: potency is read from the fitted curve at half-maximal effect); conditions: Potency: qHTS inhibition
Summary of the method: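 Recombinant human AChE (50 mU/mL in the enzyme mix) and human liver microsomes (0.25 mg/mL final) were preincubated with compound and NADPH (0.25 mg/mL final) for 30 min at 37 C. Acetylthiocholine/DTNB was then added; thiocholine was read colorimetrically after 10 min at room temperature.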

[4] = molecular target: Cytochrome P450 2D6 (Homo sapiens) (UniProt P10635); test: Cytochrome P450 Family 2 Subfamily D Member 6 (CYP2D6) small molecule antagonists: luciferase reporter qHTS assay (AID 1671196); also: nearly all actives have a fitted effect of over 50% in size; also: potency is read from the fitted curve at half-maximal effect
Chain of Cytochrome P450 2D6 (Homo sapiens) (P10635 whole entry, looked up): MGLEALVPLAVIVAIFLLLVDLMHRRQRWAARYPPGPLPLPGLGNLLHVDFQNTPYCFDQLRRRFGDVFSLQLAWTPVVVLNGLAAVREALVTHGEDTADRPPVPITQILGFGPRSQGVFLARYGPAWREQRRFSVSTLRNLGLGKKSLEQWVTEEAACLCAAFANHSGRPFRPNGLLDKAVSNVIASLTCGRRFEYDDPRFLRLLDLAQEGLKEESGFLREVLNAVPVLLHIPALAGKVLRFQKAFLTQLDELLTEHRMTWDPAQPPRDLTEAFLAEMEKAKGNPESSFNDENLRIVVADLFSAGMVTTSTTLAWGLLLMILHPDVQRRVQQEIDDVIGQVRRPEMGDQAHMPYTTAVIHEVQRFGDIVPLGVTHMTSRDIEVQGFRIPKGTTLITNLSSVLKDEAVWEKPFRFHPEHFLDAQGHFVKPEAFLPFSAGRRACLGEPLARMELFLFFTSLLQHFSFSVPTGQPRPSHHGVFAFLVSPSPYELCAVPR
Summary of the method: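 Read-out is luminescence from luciferin formed by CYP2D6 turnover of a proluciferin substrate, recorded as relative luminescence units. Reactions ran 1 h at room temperature after NADPH regeneration solution was added.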

[5] = molecular target: Cytochrome P450 2C19 (Homo sapiens) (UniProt P33261); test: Cytochrome P450 Family 2 Subfamily C Member 19 (CYP2C19) small molecule antagonists: luciferase reporter qHTS assay (AID 1671197); also: nearly all actives have a fitted effect of over 65% in size; also: potency is read from the fitted curve at half-maximal effect
Chain of Cytochrome P450 2C19 (Homo sapiens) (P33261 whole entry, looked up): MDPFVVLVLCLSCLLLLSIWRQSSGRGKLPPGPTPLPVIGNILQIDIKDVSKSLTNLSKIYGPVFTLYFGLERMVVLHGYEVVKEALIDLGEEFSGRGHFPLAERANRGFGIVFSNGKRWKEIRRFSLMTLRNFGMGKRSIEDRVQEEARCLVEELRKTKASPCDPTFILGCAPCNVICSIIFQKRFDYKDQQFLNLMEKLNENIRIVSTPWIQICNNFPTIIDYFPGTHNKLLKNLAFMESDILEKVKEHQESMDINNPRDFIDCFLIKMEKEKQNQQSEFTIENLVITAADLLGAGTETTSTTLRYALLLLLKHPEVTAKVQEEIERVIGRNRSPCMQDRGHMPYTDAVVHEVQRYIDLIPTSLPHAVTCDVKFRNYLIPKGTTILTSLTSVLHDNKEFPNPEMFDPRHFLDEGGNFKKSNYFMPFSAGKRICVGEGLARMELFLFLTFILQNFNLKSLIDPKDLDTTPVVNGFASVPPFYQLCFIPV
Summary of the method: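 Light output is proportional to CYP2C19 activity: proluciferin substrate is converted to luciferin, then detected by a luciferin detection reagent that also stops the 1 h, 37C NADPH-driven reaction. Ketoconazole serves as positive control.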

[6] = molecular target: Cytochrome P450 2C9 (Homo sapiens) (UniProt P11712); test: Cytochrome P450 Family 2 Subfamily C Member 9 (CYP2C9) small molecule antagonists: luciferase reporter qHTS assay (AID 1671198); also: nearly all actives have a fitted effect of over 50% in size; also: potency is read from the fitted curve at half-maximal effect
Chain of Cytochrome P450 2C9 (Homo sapiens) (P11712 whole entry, looked up): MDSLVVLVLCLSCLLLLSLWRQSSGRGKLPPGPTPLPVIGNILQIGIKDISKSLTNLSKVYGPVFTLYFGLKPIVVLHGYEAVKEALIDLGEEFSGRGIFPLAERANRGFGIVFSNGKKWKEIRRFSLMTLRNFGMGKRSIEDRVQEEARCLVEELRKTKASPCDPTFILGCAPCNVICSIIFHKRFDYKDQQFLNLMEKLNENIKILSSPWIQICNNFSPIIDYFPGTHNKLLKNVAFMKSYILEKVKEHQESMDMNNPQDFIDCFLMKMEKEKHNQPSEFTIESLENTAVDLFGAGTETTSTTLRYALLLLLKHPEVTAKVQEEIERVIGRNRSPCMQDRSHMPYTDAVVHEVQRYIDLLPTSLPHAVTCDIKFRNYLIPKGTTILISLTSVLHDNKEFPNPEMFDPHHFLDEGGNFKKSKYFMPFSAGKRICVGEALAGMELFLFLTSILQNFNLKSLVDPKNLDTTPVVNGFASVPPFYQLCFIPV
Summary of the method: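 CYP2C9 activity was measured with a P450-Glo proluciferin substrate. Enzyme–substrate mix was held with compound for 10 min at room temperature, then NADPH regeneration solution was added for 1 h at 37C. Luciferin product was read as luminescence.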

[7] = molecular target: Cytochrome P450 1A2 (Homo sapiens) (UniProt P05177); test: Cytochrome P450 Family 1 Subfamily A Member 2 (CYP1A2) small molecule antagonists: luciferase reporter qHTS assay (AID 1671199); also: nearly all actives have a fitted effect of over 50% in size; also: potency is read from the fitted curve at half-maximal effect
Chain of Cytochrome P450 1A2 (Homo sapiens) (P05177 whole entry, looked up): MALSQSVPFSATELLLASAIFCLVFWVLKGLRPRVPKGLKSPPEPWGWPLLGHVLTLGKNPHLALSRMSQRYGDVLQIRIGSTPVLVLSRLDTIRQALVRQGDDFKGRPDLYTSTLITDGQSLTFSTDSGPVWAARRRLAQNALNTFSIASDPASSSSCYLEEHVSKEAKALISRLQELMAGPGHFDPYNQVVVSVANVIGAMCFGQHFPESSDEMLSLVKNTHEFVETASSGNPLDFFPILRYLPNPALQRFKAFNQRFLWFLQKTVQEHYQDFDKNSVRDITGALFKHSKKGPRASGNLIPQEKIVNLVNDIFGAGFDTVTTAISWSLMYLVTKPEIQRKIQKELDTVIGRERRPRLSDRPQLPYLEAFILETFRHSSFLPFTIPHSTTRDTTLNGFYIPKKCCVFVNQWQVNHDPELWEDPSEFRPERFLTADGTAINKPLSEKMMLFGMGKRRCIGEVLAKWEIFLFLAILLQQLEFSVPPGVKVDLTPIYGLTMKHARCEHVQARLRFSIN
Summary of the method: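 P450-Glo CYP1A2, 1536-well qHTS: enzyme/proluciferin substrate + cpd (DMSO), 10 min RT; NADPH regen, 1 h RT; detection reagent, 20 min; luminescence, RLU.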

[8] = molecular target: Voltage-gated inwardly rectifying potassium channel KCNH2 (Homo sapiens) (UniProt Q12809); test: Human Ether-a-go-go-Related Gene (hERG) channel small molecule antagonists: fluorescence cell-based qHTS assay (AID 1671200)
Chain of Voltage-gated inwardly rectifying potassium channel KCNH2 (Homo sapiens) (Q12809 whole entry, looked up): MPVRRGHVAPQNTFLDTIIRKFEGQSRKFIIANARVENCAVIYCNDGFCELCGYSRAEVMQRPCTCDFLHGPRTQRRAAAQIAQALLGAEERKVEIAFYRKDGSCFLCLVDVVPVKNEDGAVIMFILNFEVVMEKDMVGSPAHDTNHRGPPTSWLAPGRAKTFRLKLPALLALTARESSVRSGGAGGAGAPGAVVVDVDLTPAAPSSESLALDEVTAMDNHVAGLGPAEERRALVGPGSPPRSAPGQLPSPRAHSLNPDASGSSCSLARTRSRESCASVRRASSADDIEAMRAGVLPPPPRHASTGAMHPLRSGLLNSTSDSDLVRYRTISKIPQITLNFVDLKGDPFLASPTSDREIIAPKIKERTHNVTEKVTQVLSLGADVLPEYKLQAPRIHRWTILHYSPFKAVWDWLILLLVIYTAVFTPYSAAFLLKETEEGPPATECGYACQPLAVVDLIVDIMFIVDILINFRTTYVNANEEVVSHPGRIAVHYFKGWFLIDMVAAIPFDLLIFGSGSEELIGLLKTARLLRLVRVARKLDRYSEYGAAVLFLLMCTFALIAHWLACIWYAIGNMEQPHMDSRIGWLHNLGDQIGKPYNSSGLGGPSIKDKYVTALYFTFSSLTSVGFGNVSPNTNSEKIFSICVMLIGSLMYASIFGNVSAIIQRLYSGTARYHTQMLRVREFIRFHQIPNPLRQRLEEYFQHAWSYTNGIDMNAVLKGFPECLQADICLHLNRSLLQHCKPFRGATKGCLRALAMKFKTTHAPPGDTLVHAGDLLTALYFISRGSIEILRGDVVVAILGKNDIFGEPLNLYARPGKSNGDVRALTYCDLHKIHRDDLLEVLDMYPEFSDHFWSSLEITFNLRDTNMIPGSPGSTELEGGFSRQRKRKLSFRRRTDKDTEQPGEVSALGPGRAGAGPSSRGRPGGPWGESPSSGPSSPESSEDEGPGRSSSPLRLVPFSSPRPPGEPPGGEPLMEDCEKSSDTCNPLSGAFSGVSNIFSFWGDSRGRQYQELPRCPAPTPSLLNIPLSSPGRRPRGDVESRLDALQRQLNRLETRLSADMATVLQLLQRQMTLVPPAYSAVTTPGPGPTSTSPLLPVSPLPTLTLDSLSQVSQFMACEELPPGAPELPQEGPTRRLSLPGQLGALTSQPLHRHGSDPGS
Summary of the method: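 Kinetic two-minute fluorescence traces, sampled at 1 s, were collected following thallium stimulus of U2OS cells (1000 per well) that had been cultured overnight at 37 C and loaded with FluxOR II.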

[9] = molecular target: Cytochrome P450 3A4 (Homo sapiens) (UniProt P08684); test: Cytochrome P450 Family 3 Subfamily A Member 4 (CYP3A4) small molecule antagonists: luciferase reporter qHTS assay (AID 1671201); also: nearly all actives have a fitted effect of over 50% in size; also: potency is read from the fitted curve at half-maximal effect
Chain of Cytochrome P450 3A4 (Homo sapiens) (P08684 whole entry, looked up): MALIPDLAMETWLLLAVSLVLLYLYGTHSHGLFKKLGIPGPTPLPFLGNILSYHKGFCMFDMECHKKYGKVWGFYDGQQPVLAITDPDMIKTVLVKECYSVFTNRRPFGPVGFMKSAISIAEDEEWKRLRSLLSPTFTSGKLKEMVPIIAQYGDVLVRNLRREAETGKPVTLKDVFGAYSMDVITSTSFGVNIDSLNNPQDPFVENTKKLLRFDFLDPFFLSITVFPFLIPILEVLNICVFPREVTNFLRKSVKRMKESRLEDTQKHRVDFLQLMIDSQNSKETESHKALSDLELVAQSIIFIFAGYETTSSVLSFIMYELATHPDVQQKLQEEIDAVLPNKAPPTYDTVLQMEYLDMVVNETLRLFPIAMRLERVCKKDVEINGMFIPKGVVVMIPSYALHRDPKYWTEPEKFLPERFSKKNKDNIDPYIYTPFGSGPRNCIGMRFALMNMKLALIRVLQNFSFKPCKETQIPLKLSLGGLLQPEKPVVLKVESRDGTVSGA
Summary of the method: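 Proluciferin-to-luciferin conversion by CYP3A4, NADPH-regenerated, 1 h RT; luminescence read as RLU. Ketoconazole as control.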

Row | Structure (SMILES) | Potency [1] | Potency [2] | Potency [3] | Potency [4] | Potency [5] | Potency [6] | Potency [7] | Potency [8] | Potency [9]
1 | COC(=O)/C=C(\C)OP(=O)(OC)OC | 3.56 µM (active) | 1 µM (active) | 17.8 µM (active) | 31.7 µM (active) | 71 µM (active) | inactive | inactive | inactive | inactive
2 | Cc1cnc2c(C(=O)O)c(Cl)ccc2c1 | inactive | inactive | inactive | inactive | inactive | inactive | – | inactive | inactive
3 | COP(=S)(OC)Oc1ccc([N+](=O)[O-])c(C)c1 | inactive | 50.2 µM (active) | inactive | 25.2 µM (active) | 0.399 µM (active) | 7.1 µM (active) | 1.12 µM (active) | inactive | 7.1 µM (active)
4 | Cc1nn(-c2cc(NS(C)(=O)=O)c(Cl)cc2Cl)c(=O)n1C(F)F | inactive | inactive | inactive | inactive | inactive | 39.9 µM (active) | – | inactive | inactive
5 | O=NN(CCO)CCO | inactive | inactive | inactive | inactive | 78.4 µM (active) | inactive | – | inactive | inactive
6 | COC(=O)N(OC)c1ccccc1COc1ccn(-c2ccc(Cl)cc2)n1 | inactive | inactive | inactive | 22.4 µM (active) | 0.283 µM (active) | 7.1 µM (active) | 1.12 µM (active) | – | inactive
7 | CC(C)C(Br)C(=O)NC(N)=O (configuration not stated) | inactive | inactive | inactive | inactive | inactive | inactive | inactive | inactive | inactive
8 | c1ccc(N=NNc2ccccc2)cc1 | inactive | inactive | inactive | 65.4 µM (active) and 63.3 µM (active) | 23.2 µM (active) and 50.2 µM (active) | 26 µM (active) and 31.7 µM (active) | 13.1 µM (active) and 15.9 µM (active) | – | 26 µM (active)
9 | CSC(=O)c1c(C(F)F)nc(C(F)(F)F)c(C(=O)SC)c1CC(C)C | inactive | inactive | inactive | inactive | 3.15 µM (active) | 9.97 µM (active) | 3.15 µM (active) | – | 6.29 µM (active)
10 | CCOP(=S)(OCC)SC(CCl)N1C(=O)c2ccccc2C1=O (configuration not stated) | 63.3 µM (active) | 10 µM (active) | 1.42 µM (active) | 39.9 µM (active) | 0.399 µM (active) | 1.12 µM (active) | – | inactive | 1.59 µM (active)
11 | CN(C)c1ccc(N)cc1 | 61.8 µM (active) | 11 µM (active) | inactive | 24.6 µM (active) | 7.78 µM (active) | 31 µM (active) | 12.3 µM (active) | – | 19.5 µM (active)
12 | ClC(Cl)C(Cl)(Cl)Cl | inactive | inactive | inactive | inactive | inactive | inactive | 31.1 µM (active) | inactive | inactive
13 | CCO/N=C(\CC)C1=C(O)CC(c2c(C)cc(C)cc2C)CC1=O (configuration not stated) | inactive | inactive | inactive | 27.5 µM (active) | 5.03 µM (active) | 7.31 µM (active) | – | inactive | inactive
14 | ClC1=C(Cl)[C@]2(Cl)[C@H]3[C@H]([C@@H]4C=C[C@H]3C4)[C@@]1(Cl)C2(Cl)Cl | inactive | inactive | inactive | 35.5 µM (active) and inactive | inactive and 35.6 µM (active) | inactive | inactive | – | 252 nM (active) and 399 nM (active)
15 | O=c1[nH]c(Cl)c(Cl)cc1Cl | inactive | inactive | inactive | inactive | inactive | 39.9 µM (active) | – | inactive | inactive
16 | CN1C(=O)[C@@H](NC(=O)c2cc3ccccc3[nH]2)N=C(c2ccccc2)c2ccccc21 | inactive | inactive | inactive | inactive | inactive | 4.9 µM (active) | inactive | – | inactive
17 | BrCC(Br)(Br)Br | inactive | inactive | inactive | inactive | inactive | inactive | inactive | inactive | inactive
18 | CC(=O)[O][Pb]([c]1ccccc1)([c]1ccccc1)[c]1ccccc1 | inactive | inactive | inactive | 22.4 µM (active) | 8.94 µM (active) | 3.17 µM (active) | 39.9 µM (active) | – | 10 µM (active)
19 | O=[N+]([O-])c1ccc(CCl)cc1 | inactive | inactive | inactive | inactive | inactive | inactive | – | inactive | inactive
20 | CN(C)CCc1c[nH]c2ccccc12 | inactive | inactive | inactive | 39.6 µM (active) | inactive | inactive | inactive | inactive | inactive
21 | CCc1cccc(C)c1N(C(=O)CCl)[C@@H](C)COC | inactive | inactive | inactive | inactive | 5.64 µM (active) | 17.8 µM (active) | – | inactive | –
22 | Clc1ccc(C2(Cn3cncn3)OCCO2)c(Cl)c1 | inactive | inactive | inactive | 63.3 µM (active) | 3.17 µM (active) | 17.8 µM (active) | 28.3 µM (active) | inactive | 0.502 µM (active)
